Here are results for 33 molecules from PubChem BioAssay (NCATS).

Results filed as inconclusive are left out. A call without a number means that no potency is given here. Active and inactive are the calls of the source. The call rests on the fitted dose curve; in most records, active means well fitted curve in the direction sought with a large enough effect; inconclusive means small, poorly fitted or top-dose-only effect, or another doubt; inactive means no such curve, though single readings can be large or run the other way.

In this test the target is Glucagon-like peptide 1 receptor (Homo sapiens) (UniProt P43220). Put plainly: qHTS of GLP-1 Receptor Agonists: LOPAC Validation (AID 624148).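 Further: luminescence from a luciferase reporter switched on by cAMP; higher luminescence signal means agonism.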 Particulars: GLP-1R agonist cell assay; series mostly up to 46.1 µM. A digest of the protocol: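 Agonism scored as increased luciferase luminescence driven by cAMP in HEK293 clones carrying GLP-1R. Cells settled 12 hours, received compound for 4-6 hr at 37 deg C, 5% CO2, and were read after 12 min detection reagent at RT.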
Chain of Glucagon-like peptide 1 receptor (Homo sapiens) (P43220 whole entry, looked up): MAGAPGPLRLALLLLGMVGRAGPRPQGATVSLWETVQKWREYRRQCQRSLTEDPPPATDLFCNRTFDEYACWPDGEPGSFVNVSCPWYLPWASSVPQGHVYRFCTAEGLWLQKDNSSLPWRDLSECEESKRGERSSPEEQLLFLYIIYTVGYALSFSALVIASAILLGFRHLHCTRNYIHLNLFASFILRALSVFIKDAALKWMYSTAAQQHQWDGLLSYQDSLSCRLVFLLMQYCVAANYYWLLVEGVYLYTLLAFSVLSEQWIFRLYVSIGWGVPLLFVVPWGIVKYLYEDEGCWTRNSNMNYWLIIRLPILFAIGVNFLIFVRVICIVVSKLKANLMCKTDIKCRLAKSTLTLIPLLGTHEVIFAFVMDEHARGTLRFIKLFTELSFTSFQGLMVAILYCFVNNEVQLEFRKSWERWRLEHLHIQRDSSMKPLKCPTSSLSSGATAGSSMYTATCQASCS
A general note: qHTS replaces the single test concentration by a dilution series.
For the molecule `C[C@H](O)C(=O)C1=Nc2c(nc(N)[nH]c2=O)NC1`, the Potency entry was “inactive”.
In the case of `CC(C)NCC(O)COc1ccc(CC(N)=O)cc1` (stereo not drawn) it was “inactive”; in that of `CC(C)NC[C@H](O)COc1cccc2ccccc12`, “inactive”; in that of `Cc1cc(Cn2cnc3c2C[C@@H](C(=O)O)N(C(=O)C(c2ccccc2)c2ccccc2)C3)ccc1N`, “inactive”.
Take `N#Cc1cc([N+](=O)[O-])c2sc(C(N)=O)[n+]([O-])c2c1`: the Potency entry is “inactive”.
In the case of `N=C(N)c1ccccc1` it was “inactive”.
In the case of `Oc1ccc(/C=C/c2ccc(/C=C/c3ccc(O)cc3)c(Br)c2)cc1` it was “inactive”.
In the case of `CN(C)CCC(c1ccc(Br)cc1)c1ccccn1` (stereo not drawn) it was “inactive”; in that of `CCCCCCN(CCCCCC)C(=O)Cc1c(-c2ccc(F)cc2)[nH]c2ccccc12`, “inactive”.
Turning to `O=C(O)/C=C/c1ccc(O)c(O)c1`, the Potency result was “inactive”.
As for `CCc1ccc2c(-c3cccc(Cl)c3)nc(=O)n(CC)c2n1`, the Potency result is “inactive”.
Consider `CNCCc1cnc(CCC(c2ccccc2)c2ccccc2)[nH]1`, for which the Potency result is “inactive”.
With `CC[n+]1c(/C=C/C=C2/N(C)c3ccccc3C2(C)C)sc2ccccc21`, the Potency entry is “inactive”.
In the case of `Cc1nc2n(c(=O)c1CCN1CCC(c3noc4cc(F)ccc34)CC1)CCCC2O` (stereo not drawn) it was “inactive”; in that of `COc1ccc(CCn2nnnc2C2(c3ccc(C)cc3)CC2)cc1`, “inactive”; in that of `O=c1cc(-c2ccccc2F)[nH]c2cc3c(cc12)OCO3`, “inactive”.
In the case of `c1ccc(C(NCc2cccnc2)(c2ccccc2)c2ccccc2)cc1` it was “inactive”; in that of `C=CCN1CCc2cc(O)c(O)cc2C(c2ccccc2)C1` (stereo not drawn), “inactive”; in that of `Nc1ncnc2c1nc(Br)n2C1OC2COP(=O)(O)O[C@@H]2C1O` (stereo partly drawn), “inactive”.
Take `Cn1cc(C(=O)OCC2CCN(CCNS(C)(=O)=O)CC2)c2ccccc21`: the Potency entry is “inactive”.
The same measure for `O=c1cc(-c2ccccc2)[nH]c2nc(Cl)ccc12`: “inactive”; for `Cn1cc(C(F)(F)F)nc1-c1ccc(OCC(O)CNCCOc2ccc(O)c(C(N)=O)c2)cc1` (stereo not drawn): “inactive”.
In the case of `Nc1nc2c(cnn2CCc2ccccc2)c2nc(-c3ccco3)nn12` it was “inactive”; in that of `Brc1c(Br)c(Br)c2[nH]cnc2c1Br`, “inactive”; in that of `O=C(N[C@@H](Cc1ccccc1)C(=O)CCl)OCc1ccccc1`, “inactive”.
The same measure for `Nc1ncnc2c1c(-c1ccc(Oc3ccccc3)cc1)cn2C1CCCC1`: “inactive”; for `CCCCCCCC/C=C\CCCCCCCC(=O)NCCc1ccc(O)c(O)c1`: “inactive”; for `O=c1oc(Cl)c(Cl)c2ccccc12`: “inactive”.
On to `COc1ccc(-c2cc3ncc(C)n3c(Nc3ncccc3C(N)=O)n2)cc1OC`, for which the Potency result was “inactive”.
Consider `O=C1Nc2ccc(I)cc2/C1=C/c1cc(Br)c(O)c(Br)c1`, for which the Potency result is “inactive”.
The same measure for `CN1CCc2cc(Cl)c(O)cc2[C@@H](c2ccccc2)C1`: “inactive”.
In the case of `C[C@](Cc1ccc(O)c(O)c1)(NN)C(=O)O`, the Potency result is “inactive”.
In the case of `COc1cc([C@@H]2c3cc4c(cc3[C@H](O)C3COC(=O)[C@@H]32)OCO4)cc(OC)c1OC` (stereo partly drawn) it was “inactive”.
